Source: PubChem BioAssay
D1 antag = antagonists of human D1 dopamine receptor | HEK293 TREx D1 cells, calcium flux, dopamine EC80; hits give low values | P21728 | actives 3.2% (n = 360,000) | AID 504652 | activity change, negative = inhibition, % at 10 µM; in the data active = activity change below about -30%; also: % is scaled to controls: 0 for no effect and ±100 for the full control effect
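Kinetic fluorescence of a calcium dye serves as the read-out. D1-expressing Hek293 Trex cells, induced overnight at 30 C, are exposed to compound for 180 s before an EC80 dopamine addition, then read 180 s further.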
TRHR ag = activates the human TRH receptor; AID 493084; activation, % at 2 µM; P34981; actives 0.18% (n = 360,000); TRHR cells, calcium flux fluo-8, FDSS agonist mode; also: 0% is about no effect
Target sequence (P34981 whole entry, looked up): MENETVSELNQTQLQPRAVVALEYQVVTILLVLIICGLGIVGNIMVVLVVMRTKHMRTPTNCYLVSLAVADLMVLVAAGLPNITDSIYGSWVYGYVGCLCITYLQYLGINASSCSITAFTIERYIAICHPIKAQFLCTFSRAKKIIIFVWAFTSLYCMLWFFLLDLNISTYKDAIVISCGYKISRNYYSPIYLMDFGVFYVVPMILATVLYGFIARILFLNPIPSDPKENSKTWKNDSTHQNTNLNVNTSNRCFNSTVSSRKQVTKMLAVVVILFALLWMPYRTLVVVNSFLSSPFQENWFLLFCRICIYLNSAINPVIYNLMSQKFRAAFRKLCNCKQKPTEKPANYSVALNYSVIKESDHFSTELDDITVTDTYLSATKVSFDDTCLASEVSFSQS
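TRHR-expressing cells, plated overnight in medium with 10% serum, were loaded with fluo-8 calcium dye at room temperature. After a 10 s baseline, library compound was pin-added and calcium release was recorded kinetically (ex 480/em 530) as agonist response.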
TRHR PAM = TRH receptor (human) allosteric enhancement | P34981 | TRHR cells, fluo-8 calcium fluorescence, EC20 TRH enhancement | enhancement, % at 2 µM | actives 0.66% (n = 360,000) | AID 493056; in the data active = enhancement above about 30%; also: 0% is about no effect
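Enhancer read-out: after compound pinning and an initial kinetic agonist-mode read, an EC20 of TRH (10 nM final) was injected and fluo-8 calcium signal (Ex 480/Em 530) followed at 1 s/cycle for 100 cycles in TRHR-expressing cells.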
D1 agonist = human D1 receptor agonism | activation, % at 2 µM | AID 504660 | P21728 | actives 1% (n = 360,000) | HEK293 T-REx D1 cells, calcium flux, agonist mode; also: 0% is about no effect
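Agonism was scored from calcium flux recorded over 180 s (1 read/s) after pintool compound addition, following a 10-cycle baseline. Cells were inducible force-coupled HEK293 TREx D1, plated overnight at 30 C and loaded with no-wash calcium dye.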
D1 potentiator = potentiators of human D1 dopamine receptor | actives 0.036% (n = 360,000) | AID 504651 | P21728 | potentiation, % at 10 µM | HEK293 TREx D1 cells, calcium flux, dopamine EC20 potentiation; in the data active = potentiation above about 30%; also: 0% is about no effect
Active calls of the source: *; / = no result shown; ! = a repeat was not active. An excerpt weighted towards active compounds, which were near 4.7% of everything screened. Rule as the data show it, unless noted: active = activation above about 30%; inactive = the rest.

SMILES	D1 antag	TRHR ag	TRHR PAM	D1 agonist	D1 potentiator
CCOC(=O)c1cc(S(=O)(=O)Nc2ccc(OC)cc2OC)cn1C	-13	-1	-1	12	-3
CC(=O)Nc1ccc(OCc2nnc(-c3ccccc3)o2)cc1	-48*	0	-4	11	-8
O=C1/C(=C\c2ccc(O)cc2)SC(=S)N1/N=C/c1ccc(O)cc1	-23	52*	10	111*	4
C/C(=N\Nc1ncnc2sc(C)c(C)c12)c1ccccn1	6	55*	15	281*	7
CSc1ccc(C(=O)C2CCCN(C(=O)c3cccnc3SC)C2)cc1 (stereo unspecified)	-32*	2	-14	10	2
CC(C)CCN1CCN(Cc2cccn2-c2cccnc2)CC1CCO (stereo unspecified)	34	0	5	30*	-1
OC(COc1ccc(OCC(O)CN2CCCCC2)cc1)CN1CCCCC1 (stereo unspecified)	-1	1	4	6	4
Cc1ccc(S(=O)(=O)N2CCCOC2CNC(=O)C(=O)NCCc2c[nH]c3ccccc23)cc1 (stereo unspecified)	-36*	-1	1	1	-13
O=C(NCc1ccco1)c1sc(=S)n2c1[nH]c(=O)c1ccccc12	-28	8	2	49*	-8
CCOC(=O)CCCCN(Cc1ccccc1F)S(=O)(=O)c1ccc(F)c(C(=O)Nc2cc(Cl)cc(Cl)c2)c1	24	5	0	32*	4
CCOc1ccc(S(=O)(=O)N2CCC(C(=O)OC(C)C(=O)N3CCOCC3)CC2)cc1 (stereo unspecified)	7	0	2	1	-4
CC(=O)Nc1ccc(NC(=O)c2ccc3c(c2)N(Cc2cccc(Cl)c2)C(=O)c2ccccc2S3=O)cc1 (stereo unspecified)	9	0	16	1	0
Nc1c(-c2nc(-c3ccc4c(c3)OCO4)cs2)c2ccccn2c1C(=O)c1ccccc1	-41*	1	18	0	1
CCn1c(SCC(N)=O)nc2c1c(=O)n(C)c(=O)n2C	-21	1	2	0	1
CCCC(=O)NC(=S)Nc1ccc(S(=O)(=O)Nc2ccc(OCC)cc2)cc1	7	3	13	27	-8
Cc1ccc(/C=C/S(=O)(=O)NCC(=O)OCC(=O)Nc2c(F)cccc2F)cc1	-13	0	-7	2	-4
O=C(c1ccccc1)C1CCN(C(=O)c2ccco2)CC1	-3	0	0	2	59*
O=C(COC(=O)c1nc(Cl)ccc1Cl)NC1CCCCCC1	-31*	0	1	9	-4
Cc1noc(C)c1CSc1nc2ccccc2[nH]1	6	0	1	0	-4
Cc1ccc(-c2csc(Nc3ccccc3)[n+]2CCc2ccccc2)cc1	-1	1	-4	2	-2
CCCCn1nc(-c2ccccc2)c2nc3ccccc3nc21	-8	22	-1	51*	2
Cc1cc(NC2CCCCC2)nc2ccccc12	-33*	1	-5	23	-6
CCc1ccc(S(=O)(=O)c2c(C(=O)c3ccc(C)c(C)c3)cnc3ccccc23)cc1	24	0	-1	2	-5
CC1CCc2c(sc3nc(-c4cc5ccccc5oc4=O)nc(Cl)c23)C1 (stereo unspecified)	-3	-2	10	29	0
N/C(=N\OC(=O)c1cc(Br)ccc1Cl)c1cccnc1	-2	1	-4	1	-3
SMILES	D1 antag	TRHR ag	TRHR PAM	D1 agonist	D1 potentiator
CCSc1cc(N2CCCC2)nc(-c2ccc(C)cc2)n1	9	-1	3	5	-1
O=C(CN1CCCCC1)Nc1nc(-c2ccccc2)cs1	-8	0	0	0	-1
Cc1ccc2[nH]c3c(N4CCc5ccccc5C4)ncnc3c2c1	-61*	-1	6	10	-11
O=C(c1cc(COc2cccc3cnccc23)on1)N1CCCC(CCCO)C1 (stereo unspecified)	-55*	1	-3	14	-3
Cn1nnnc1Sc1ncnc2scc(-c3ccccc3C(F)(F)F)c12	-36*!	-2	12	1	8
CC(C)CNS(=O)(=O)c1ccc(N2CCCCS2(=O)=O)cc1	-44*	0	-6	7	0
CC1CCN(C(=O)c2ccc(COc3ccccc3Cl)o2)CC1	-36*	-1	12	22	-3
CCN(CCNC(=O)C1CCN(Cc2nc(-c3cccc(Cl)c3)oc2C)CC1)c1ccccc1	-44*	0	-6	47*	-5
OC(CN1CCN(c2ccccc2F)CC1)c1ccc(F)cc1 (stereo unspecified)	-17	-2	8	12	-12
COc1ccccc1Cn1cc(C(=O)c2ccc(C)cc2)c(=O)c2cc(C)ccc21	-3	0	5	4	-4
O=C1c2ccc([N+](=O)[O-])cc2C(=O)N1c1ccc(Cl)cn1	1	1	-7	0	2
CCOc1ccc(CNC(=O)CCCn2nc(C)c3c(C)n(-c4ccc(C)cc4)nc3c2=O)cc1	-8	0	8	1	-5
COc1cccc(NC(=O)CN(C)C(=O)CCNS(=O)(=O)c2ccc(C)cc2)c1	-11	0	2	0	/
CCC(CC)C(=O)Nc1cccc(-c2nc3cccnc3s2)c1C	3	0	12	3	3
c1ccc2[nH]c(SCc3cn4cccnc4n3)nc2c1	6	0	34*	2	0
Cc1cccc(Cn2c(C)c(C)c3cc(C(=O)NCCN4CCOCC4)ccc32)c1	2	0	-2	6	2
CCCc1nnc(SCCSc2nnc(CCC)n2N)n1N	-32*	-1	2	12	-1
CCOC(=O)c1c(-c2ccc(OC)cc2)csc1/N=C/C1C(=O)CCCC1=O	-47*	12	21	29	-8
